Results taken from PubChem BioAssay AID1345082 (National Center for Advancing Translational Sciences (NCATS), 2018).
About 4,000 (4.3%) of roughly 94,000 compounds were called active. Not shown: some 29% with an inconclusive outcome. The full list was thinned out, with actives kept by preference. A number with no mark means an inactive call. Calls come from the whole dose curve; as a rule, active = well fitted inhibition curve with a large enough effect; inconclusive = small, poorly fitted or top-dose-only effect; inactive = no such curve, though single readings can be large or run the other way.

Experiment: Cytotoxic Profiling in NIH 3T3 Cell Line of Diverse Libraries Using Quantitative High-Throughput Screening; note: nearly all actives have a fitted effect of over 55% in size
Details: NIH 3T3 viability, CellTiter-Glo ATP luminescence, 48-72 h; series mostly up to 96.7 µM; activity change, negative = cytotoxicity: at the top concentration
Summary of the method: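 Luminescent ATP readout (CellTiter-Glo, 10 min RT) after 48 or 72 hr compound exposure of NIH 3T3 cells seeded at 400 cells/well in 1536-well format; quantitative HTS.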
% is set by controls: 0 for no effect and ±100 for the full control effect; potency is the fitted concentration of half-maximal effect.

Structure (SMILES) | activity change, negative = cytotoxicity | Potency | outcome
CN1CCC(N2CCC[C@H]2c2nc(-c3ccc(OC4CCCCC4)nc3)no2)CC1 |  | 28.2 µM (active) | 
Cc1cc(Cn2cc3c4c(cccc42)[C@H](CC(C)C)N[C@H](C(=O)N2CCCCCC2)C3)no1 |  | 31.6 µM (active) | 
CCn1ccc(C(=O)N2C[C@@H]3CCCN4CCC[C@@H]([C@H]34)[C@H]2CCCC(=O)Nc2ccccc2)n1 | 1.62% |  | 
CN1CCC(NC(=O)C2CCCN(S(=O)(=O)c3ccccc3)CCC(=O)NCC2)CC1 (stereo not given) | -2.66% |  | 
CC1=C[C@@H](CNC(C)C)[C@H](C(C)C)C[C@H]1Cc1nnc(-c2ccc(C)cc2)o1 |  | 50.1 µM (active) | 
COc1ccc(OC2CCN(C(C)=O)CC2)c(C(=O)N(C)Cc2ccc3nccnc3c2)c1 | -21.1% |  | 
CCn1ccc(C(=O)NC2CCCN(c3cc(-c4ccc(F)cc4)[nH]n3)C2)n1 (stereo not given) | -20.8% |  | 
O=C1CCN(C2CCCC2)CCOCCN1 | -17.3% |  | 
COc1ccc(-c2ncc3c(n2)OCCN(Cc2ccccc2)C3=O)cn1 |  | 35.5 µM (active) | 
COCC(=O)Nc1nc2c(s1)C[C@@H]1[C@](C)(CO)[C@H](O)CC[C@@]1(C)[C@@H]2CC(=O)NCCN1CCOCC1 |  |  | inactive
COc1ccccc1CN(C(=O)c1cccc(-c2noc(C)n2)c1)C1CC1 | -18.6% |  | 
COc1ccc(CNC(=O)CC[C@@H]2CNC(=O)[C@@H]3C[C@H](NC(=O)Nc4ccsc4)CN23)cc1 | -13.2% |  | 
CN1C(=O)CC[C@]2(C(=O)NCc3ccc4c(c3)OCO4)CCCC[C@@H]12 | -2.74% |  | 
C1CCC(COCCc2noc(C3CNC3)n2)C1 |  | 7.94 µM (active) | 
COc1ccc(F)cc1S(=O)(=O)N1[C@@H]2CC[C@H]1CC(NC(=O)c1ccc(F)cc1)C2 (stereo not given in full) | -23.8% |  | 
O=C(NC1CCN(c2nc3ncccc3o2)CC1)c1ccc(F)cc1 | -19.8% [at 138 µM] |  | 
Cc1cc2nc3n(c(=O)c2n1CC(=O)Nc1cccc(C(F)(F)F)c1)CCCC3 | -24.2% |  | 
CCc1cc(C(=O)N2CCC(Oc3ccccc3)(C(=O)O)CC2)cs1 | 1.22% |  | 
Cc1nc(-c2ccccc2OC2CN(C(=O)c3ccnn3C)C2)no1 |  |  | inactive
CC(=O)N1CCN(C(=O)c2cc(-c3cccc(F)c3)nc3c2cnn3C)CC1 | -25.5% |  | 

Structure (SMILES) | activity change, negative = cytotoxicity | Potency | outcome
Cc1nn(-c2ccccc2)c2c1C(C(C)C)N(C1CCN(C(=O)c3ccc(Cl)nc3)CC1)C2=O (stereo not given) | -26.8% |  | 
Cc1ccc(OCc2nc(C3CCN(C(=O)c4noc(C)c4CN4CCCCC4)CC3)no2)cc1 |  | 31.6 µM (active) | 
COCCOCC(=O)N1CCC2(CC1)CC(N(C(=O)c1ccccc1)C1CC1)CCO2 (stereo not given) | -17% |  | 
Cc1ccc2c(n1)N(C)[C@H](CO)CCN(Cc1ccccc1C)C2 | -20.4% [at 174 µM] |  | 
COc1ccc(CN2C(=O)CO[C@H]3CN(Cc4cccnc4)C[C@H]32)cc1 | -16.6% [at 174 µM] |  | 
CCNC(=O)N[C@H]1CC[C@]2(C)CC[C@@H]([C@H](C)C(=O)NCc3ccco3)[C@H](O)[C@H]2[C@@H]1C | -6.06% [at 174 µM] |  | 
COc1ccc(C(=O)N2CCC(CCn3c(C)cnc3C3CC3)CC2)cc1 | -23.3% |  | 
CC1(C(=O)NCC2CCCO2)CCCc2cnc(Nc3ccccc3)nc21 (stereo not given) | -4.02% [at 138 µM] |  | 
CC(C)c1ccc(C(=O)N2C[C@@H]3CCCN4CCC[C@@H]([C@H]34)[C@H]2CCCC(=O)N2CCOCC2)cc1 | -9.71% |  | 
COc1ccc(CN2CCN3C(=O)N(c4ccccc4)C[C@H]3C2)cn1 | -29.7% [at 174 µM] |  | 
COc1ccccc1CNC(=O)c1nn(CC2CC2)c2c1CNCC2 | -23.4% |  | 
Cn1cccc1C(=O)N1CCCC(c2nc(-c3ccccc3)no2)CCNC(=O)CC1 (stereo not given) | -6.19% |  | 
CN1Cc2c(cc(N3CCOCC3)nc2-c2cccc(F)c2)C1=O |  | 8.91 µM (active) | 
COc1ccc(C(=O)N2C[C@@H](CO)[C@H](c3ccncc3)C2)cc1F | -8.96% |  | 
COc1ccc2[nH]c(C(=O)N3C[C@@H](Oc4ccccc4)C[C@H]3C(=O)N3CCCC3)cc2c1 | -4.04% |  | 
COCc1cc(C[C@@H]2CC[C@H](O)[C@@H](CN(C)C)O2)no1 |  |  | inactive [at 174 µM]
COCC1CN(C(C)=O)CC12CCN(C(=O)C1CC=CCC1)CC2 (stereo not given) | -5.78% |  | 
CC(C)(C)c1coc([C@@H]2COCCN2C2CCC2)n1 | -17.5% [at 174 µM] |  | 
O=C1NC(=NC2CCCCC2)C2(CCN([S+](=O)([O-])c3ccccc3)C2)N1c1cccnc1 (stereo not given) | 3.46% |  | 
Cc1nc(N2CCC(NCCNc3ccncc3C)CC2)c2ccsc2n1 |  | 44.7 µM (active) | 

Structure (SMILES) | activity change, negative = cytotoxicity | Potency | outcome
COC(=O)C1CCN(C(=O)CC[C@H]2CNC(=O)[C@@H]3[C@@H](CCN3Cc3cccs3)N2C)CC1 |  |  | inactive
O=C(C[C@@H]1CCNC[C@@H]1Cc1cc(-c2ccc(F)cc2)on1)NCCN1CCOCC1 |  |  | inactive
Cc1cc(N2CCC3(CC2)CC(c2ccccc2)C(=O)N3C)ncn1 (stereo not given) |  | 79.4 µM (active) | 
O=C(Nc1ccccc1)C1CN(S(=O)(=O)c2cccnc2)CC12CCCCC2 (stereo not given) | -17.4% |  | 
O=C(c1nc2sccn2c1CN1CCCC(CO)C1)N1CCCCC1 (stereo not given) | -1.87% |  | 
CC(C)C(=O)N1CCC(OC2CCN(Cc3ccccc3)CC2)CC1 | -29.4% |  | 
Cc1ccccc1S(=O)(=O)N1CCC2(CC1)CC(OCC1CC1)CCO2 (stereo not given) | -19.2% |  | 
CC(=O)N1CCC(C(=O)NCC2CCN(c3cc(-c4ccc(C)cc4)[nH]n3)CC2)CC1 | -19.3% |  | 
CCOc1cc(=O)n2c(c1C(=O)NCCc1ccccc1)CCCCC2 | -1.68% |  | 
Cn1c(=O)[nH]cc(CC(=O)N2CCCC(c3cccc(C(=O)O)c3)C2)c1=O (stereo not given) | 3.69% |  | 
O=C(Nc1ccccc1)N1CCCC(c2nn(-c3ccccn3)c(=O)[nH]2)C1 (stereo not given) | -29.6% |  | 
COc1cccc([S+](=O)([O-])N2CCC3(C2)N=C(c2ccncc2)C(=O)N3)c1 (stereo not given) | -25.3% |  | 
COc1ccccc1NC(=O)Cn1c(C)cc2nc3n(c(=O)c21)CCC3 | -11.3% |  | 
O=C(Cc1ccc(F)cc1)N1CCOCC2(CN(Cc3ccccc3)C2)C1 |  | 35.5 µM (active) | 
N#Cc1cccc(NC(=O)O[C@@H]2CO[C@H]3[C@@H]2OC[C@@H]3Nc2nccc(-c3ccccc3)n2)c1 |  | 35.5 µM (active) | 
CC(C)c1ccc([S+](=O)([O-])N2CCN(c3cccc(CN(C)[S+](C)(=O)[O-])c3F)CC2)cc1 |  | 35.5 µM (active) | 
Cn1cc(CN2CCOC[C@H](Oc3ccc(S(C)(=O)=O)cc3)C2)c2ccccc21 |  | 28.2 µM (active) | 
O=C1CCN(Cc2ccncc2)CCCC(C(=O)Nc2cccc(F)c2)CCN1 (stereo not given) | -3.66% |  | 
Cn1nc(C2CCN(C(=O)c3cccc(Cl)c3)CC2)[nH]c1=O | -6.82% [at 138 µM] |  | 
O=C(c1ccoc1)N1CC(Oc2ccc(-c3nc(-c4ccccc4)no3)cc2)C1 | -5.84% |  | 
